The values below come from the supplement of paper PMC8728848.

Shown is part of a subset that was picked to be rich in the strongest signals.

What all share (assay): glycan array binding signal (z-score within array); higher = stronger binding
Conditions in all cases: glycan notation: IUPAC condensed, linker removed

For assay [1], the target named is Fuc(a1-2)Gal(b1-3)GlcNAc6S. The essentials:
(§1)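 The binding signal is a Z-score computed within each array and averaged over linkers. Arrays of the same protein sequence at different concentrations or buffers were also averaged together. Data originate from 3228 arrays in the Consortium for Functional Glycomics database, kept only where the protein sequence was available.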

Assay [2] concerns the target Fuc(a1-2)Gal(b1-3)[Fuc(a1-4)]GlcNAc. Summed up: as §1
The target in assay [3] is Fuc(a1-2)Gal(b1-3)[Fuc(a1-4)]GlcNAc(b1-2)Man(a1-3)[Fuc(a1-2)Gal(b1-3)[Fuc(a1-4)]GlcNAc(b1-2)Man(a1-6)]Man(b1-4)GlcNAc(b1-4)[Fuc(a1-6)]GlcNAc(b1-4)[Fuc(a1-6)]GlcNAc. The essentials: as §1
Assay [4] addresses Fuc(a1-2)Gal(b1-3)[Fuc(a1-4)]GlcNAc(b1-3)[Fuc(a1-3)[Gal(b1-4)]GlcNAc(b1-6)]Gal(b1-4)Glc. Summed up: as §1
Assay [5] deals with Fuc(a1-2)Gal(b1-4)GlcNAc6S. The essentials: as §1
Assay [6] deals with Fuc(a1-2)[GalNAc(a1-3)]Gal(b1-3)GlcNAc(b1-2)Man(a1-3)[Fuc(a1-2)[GalNAc(a1-3)]Gal(b1-3)GlcNAc(b1-2)Man(a1-6)]Man(b1-4)GlcNAc(b1-4)[Fuc(a1-6)]GlcNAc. Summed up:
as §1

Assay [7] concerns the target Fuc(a1-3)[Gal(b1-4)]Glc6S. The essentials:
as §1

Assay [8] has as its target Fuc(a1-3)[Gal(b1-4)]GlcNAc(b1-3)Gal(b1-4)[Fuc(a1-3)]GlcNAc(b1-3)Gal(b1-4)[Fuc(a1-3)]GlcNAc. The essentials: as §1
Assay [9] addresses Fuc(a1-3)[GalNAc(b1-4)]GlcNAc. Summed up:
as §1

For assay [10], the target named is Gal(a1-3)Gal(b1-4)GlcNAc(b1-6)GalNAc. The essentials:
as §1

Assay [11] deals with Gal(a1-4)Gal(b1-4)GlcNAc(b1-3)Gal(b1-4)Glc. Summed up:
as §1

For assay [12], the target named is Gal(b1-3)GalNAc(b1-3)Gal(a1-4)Gal(b1-4)Glc. The essentials: as §1
Assay [13] concerns the target Gal(b1-3)GlcNAc(b1-2)Man(a1-3)[GlcNAc(b1-4)][Gal(b1-3)GlcNAc(b1-2)Man(a1-6)]Man(b1-4)GlcNAc(b1-4)GlcNAc. The essentials: as §1
Assay [14] concerns the target Gal(b1-3)GlcNAc(b1-3)Gal(b1-4)GlcNAc. Summed up:
as §1

In assay [15] the target is Gal(b1-3)GlcNAc(b1-3)Gal(b1-4)GlcNAc(b1-2)Man(a1-3)[Gal(b1-3)GlcNAc(b1-3)Gal(b1-4)GlcNAc(b1-2)Man(a1-6)]Man(b1-4)GlcNAc(b1-4)GlcNAc. Summed up: as §1
Assay [16] deals with Gal(b1-3)GlcNAc6S. Summed up:
as §1

The target in assay [17] is Gal(b1-4)GlcNAc(b1-2)Man(a1-6)Man(b1-4)GlcNAc(b1-4)GlcNAc. The essentials: as §1
The target in assay [18] is Gal(b1-4)GlcNAc(b1-2)Man(a1-6)[Man(a1-3)]Man(b1-4)GlcNAc(b1-4)GlcNAc. The essentials:
as §1

Assay [19] deals with Gal(b1-4)GlcNAc(b1-3)Gal(b1-4)GlcNAc(b1-2)[Gal(b1-4)GlcNAc(b1-3)Gal(b1-4)GlcNAc(b1-6)]Man(a1-6)[Gal(b1-4)GlcNAc(b1-3)Gal(b1-4)GlcNAc(b1-2)Man(a1-3)]Man(b1-4)GlcNAc(b1-4)[Fuc(a1-6)]GlcNAc. The essentials:
as §1

Assay [20] addresses Gal(b1-4)GlcNAc(b1-3)Gal(b1-4)GlcNAc(b1-3)Gal(b1-4)GlcNAc(b1-2)Man(a1-3)[Gal(b1-4)GlcNAc(b1-3)Gal(b1-4)GlcNAc(b1-3)Gal(b1-4)GlcNAc(b1-2)Man(a1-6)]Man(b1-4)GlcNAc(b1-4)GlcNAc. Summed up:
as §1

The target of assay [21] is Gal(b1-4)GlcNAc(b1-3)Gal(b1-4)GlcNAc(b1-3)Gal(b1-4)GlcNAc(b1-3)Gal(b1-4)GlcNAc(b1-2)Man(a1-3)[Gal(b1-4)GlcNAc(b1-3)Gal(b1-4)GlcNAc(b1-3)Gal(b1-4)GlcNAc(b1-3)Gal(b1-4)GlcNAc(b1-2)Man(a1-6)]Man(b1-4)GlcNAc(b1-4)[Fuc(a1-6)]GlcNAc. The essentials: as §1
Assay [22] deals with Gal(b1-4)GlcNAc(b1-3)Gal(b1-4)GlcNAc(b1-3)Gal(b1-4)GlcNAc(b1-3)Gal(b1-4)GlcNAc(b1-2)[Gal(b1-4)GlcNAc(b1-3)Gal(b1-4)GlcNAc(b1-3)Gal(b1-4)GlcNAc(b1-3)Gal(b1-4)GlcNAc(b1-6)]Man(a1-6)[Gal(b1-4)GlcNAc(b1-3)Gal(b1-4)GlcNAc(b1-3)Gal(b1-4)GlcNAc(b1-3)Gal(b1-4)GlcNAc(b1-2)Man(a1-3)]Man(b1-4)GlcNAc(b1-4)[Fuc(a1-6)]GlcNAc. The essentials:
as §1

B1: OS9-MRH (Homo sapiens), Q13438 (protein)
chain: IPELLSPMRDAPCLLKTKDWWTYEFCYGRHIQQYHMEDSEIKGEVLYLGYYQSAFDWDDETAKASKQHRLKRYHSQTYGNGSKCDLNGRPREAEVRFLCDEGAGISGDYIDRVDEPLSCSYVLTIRTPRLCPHPLLRPPPSAAPQAI
For the molecule B1, the “glycan array binding signal (z-score)” value is 3.15 in [1]; -1.22 in assay [2]; 0.415 in assay [3]; 0.3 in assay [4]; 2.76 in [5]; 0.172 in assay [6]. Further, the “glycan array binding signal (z-score)” value in assay [7] is -1.74; in [8], 2.81; in [9] it was -0.024; in [10], 0.493; in assay [11], -0.569; in assay [12] it was 2.47. In addition, the “glycan array binding signal (z-score)” value in [13] was 2.02; in assay [14], -0.137; in assay [15] it was 2.4; in assay [16] it was -0.326; in assay [17] it was 2.22; in assay [18], 1.24. Moreover, the “glycan array binding signal (z-score)” value is 2.17 in [19], 0.47 in assay [20], -0.755 in [21] and 1.51 in [22].
